Assay outcomes: PubChem BioAssay, National Center for Advancing Translational Sciences (NCATS)
HCMV antiviral: qHTS Assay for inhibitors of the human cytomegalovirus (HCMV); AID 1259415, 2018; actives 4.5% (n = 410,000); HFF cells, HCMV-luciferase reporter, 72 h; stronger effect = lower value; activity change, negative = inhibition, % at 57.5 µM; in the data active means activity change below about -60%; inconclusive means no clear call, values can overlap the other calls; inactive means above about -39%
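Inhibition of viral replication was scored as loss of reporter luminescence in HFFs infected with HCMV-luciferase (MOI 1 PFU/cell) for 72 h; compounds tested at 2 doses, normalized to buffer and Salinomycin controls.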
VACV mCherry inh: qHTS for Stage-Specific Inhibitors of Vaccinia Orthopoxvirus: mCherry Reporter Primary qHTS. Vaccinia virus mCherry reporter infection, fluorescence. Potency, µM (highest dose often 36.5 µM), actives largely listed as inhibitors. actives 0.63% (n = 310,000). AID 720579, 2013; calls by dose curve; tested in A549 cells; further: nearly all actives have a fitted effect of over 35% in size
Vaccinia Venus: qHTS for Stage-Specific Inhibitors of Vaccinia Orthopoxvirus: Venus Reporter Primary qHTS. Vaccinia virus Venus reporter expression, fluorescence. Potency, µM (series often up to 36.5 µM), actives largely listed as inhibitors. actives 0.46% (n = 330,000); calls by dose curve; tested in A549 cells; further: nearly all actives have a fitted effect of over 30% in size
HCV inh: qHTS Assay for Inhibitors of Hepatitis C Virus (HCV). Huh7.5.1 HCVcc-Cre infection, luciferase reporter, 44 h. Potency, µM (doses to about 41.8 µM), usual class: inhibitors. actives 3.4% (n = 340,000). AID 651820, 2012; active means well fitted inhibition curve with a large enough effect; inconclusive means small, poorly fitted or top-dose-only effect, or another doubt; inactive means no such curve, though single readings can be large or run the other way
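1,000 cells/well; 4 h culture; + compound; + HCVcc-Cre (~0.5 moi); 44 h; luciferase substrate, RT 15 min; read 15 sec.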
MARV entry inh: qHTS for inhibitors of binding or entry into cells for Marburg Virus; Marburg virus pseudotyped entry inhibition, cell reporter; Potency, µM (highest dose often 37.8 µM), actives largely listed as inhibitors; actives 1.8% (n = 300,000); calls by dose curve; tested in HEK293 cells
Lassa entry inh: qHTS for Inhibitors of binding or entry into cells for Lassa Virus; Lassa virus pseudotype entry inhibition, cell reporter; Potency, µM (series often up to 37.9 µM), actives largely listed as inhibitors; actives 1.2% (n = 300,000); AID 540256, 2011; calls by dose curve; tested in HEK293 cells; further: nearly all actives have a fitted effect of over 50% in size
Large screens that a line does not name were inactive. Shown are actives, neighbours in structure and some others; about 7.8% of the full set was active somewhere.

COc1ccc(OC)c(N/C=C/C(=C(C#N)C#N)N(C)C)c1	HCMV antiviral -68, HCV inh inconclusive, MARV entry inh inconclusive
CCC(C(=O)NCc1cccc(C)c1)n1nc(C)c2c(C)n(-c3ccccc3)nc2c1=O (stereo not drawn)	HCMV antiviral inconclusive, HCV inh 13µM (no result: VACV mCherry inh, Vaccinia Venus, MARV entry inh, Lassa entry inh)
COc1cc2cc(CN(CCc3ccccc3C)C(=S)NCCCN3CCOCC3)c(=O)[nH]c2cc1OC	HCMV antiviral -64.0, HCV inh inconclusive (no result: VACV mCherry inh, Vaccinia Venus, MARV entry inh, Lassa entry inh)
O=C(c1cc(-c2ccc(Cl)cc2)on1)N(Cc1cccc(F)c1)Cc1ccco1	MARV entry inh inconclusive (no result: HCV inh)
COc1ccc(-n2c(=O)c3c4c(sc3n(Cc3ccccc3C)c2=O)CCCC4)c(OC)c1	MARV entry inh inconclusive (no result: HCV inh)
O=c1cc(Cl)c(-c2ccccc2)nn1Cc1ccc(Cl)cc1	HCMV antiviral -64, VACV mCherry inh inconclusive
CC(=O)n1c(=O)oc2ccccc21	none (no result: VACV mCherry inh, Vaccinia Venus, MARV entry inh, Lassa entry inh)
Cc1cc(C)cc(NS(=O)(=O)c2ccc3c(c2)CCCN3C(=O)C2CCC2)c1	Lassa entry inh inconclusive (no result: HCV inh, MARV entry inh)
CS(=O)(=O)c1nc(-c2ccccc2)cc(C(F)(F)F)n1	HCMV antiviral -98.0, VACV mCherry inh 14.1µM, Vaccinia Venus inconclusive, HCV inh 10µM, MARV entry inh 6.31µM, Lassa entry inh inconclusive
O=C(CCCOc1ccc(Cl)cc1Cl)Nc1ccccc1C(=O)O	MARV entry inh 3.16µM, Lassa entry inh inconclusive
CC(C)Cc1ccc(C(C)C(=O)Nc2nccs2)cc1 (stereo not drawn)	MARV entry inh inconclusive
Cc1ccc(C(=O)OCC(=O)N(C)c2ccccc2)cc1C	none
CCOC(=O)C1=C(c2ccccc2)NC(=O)NC1c1ccc(O)c(OCC)c1 (stereo not drawn)	none
COc1ccccc1-c1cc(C(F)(F)F)nc(S(=O)(=O)CCCC(=O)Nc2cc(OC)c(OC)c(OC)c2)n1	MARV entry inh inconclusive, Lassa entry inh inconclusive (no result: HCV inh)
CSc1ccccc1NC(=O)COc1ccc(Cl)cc1Cl	HCMV antiviral inconclusive, HCV inh inconclusive, MARV entry inh inconclusive
Cc1cc(C(=O)NC2CCCc3c2cnn3-c2cccc(C)c2C)no1 (stereo not drawn)	HCMV antiviral -97, VACV mCherry inh inconclusive, HCV inh 11µM, MARV entry inh inconclusive, Lassa entry inh inconclusive
CCCOC(=O)c1c(NC(=O)c2nc3ncccn3n2)sc(C(=O)OCC)c1C	MARV entry inh inconclusive (no result: HCV inh)
CCOc1ccc(CSC2=NCCN2)cc1[N+](=O)[O-]	Vaccinia Venus inconclusive, MARV entry inh 4µM, Lassa entry inh inconclusive
O=C(NCc1ccncc1)c1cc2ccccc2nc1Cl	HCMV antiviral -79
CC(C)(C)c1cc(C(=O)Nc2ccc(F)cc2)n(Cc2ccc(F)cc2)n1	HCMV antiviral -91.9, HCV inh 11.2µM (no result: VACV mCherry inh, Vaccinia Venus, MARV entry inh, Lassa entry inh)
COc1ccc(-c2cc(C(F)(F)F)nc(S(=O)(=O)CCCC(=O)Nc3cccc(O)c3)n2)cc1OC	HCMV antiviral -98.8, VACV mCherry inh inconclusive, HCV inh 11.2µM, MARV entry inh inconclusive, Lassa entry inh inconclusive
Cc1cc(NC(=O)CCS(=O)(=O)c2nc(-c3ccccc3)cc(C(F)(F)F)n2)no1	HCMV antiviral -104.2, Vaccinia Venus inconclusive, HCV inh 10µM, MARV entry inh inconclusive, Lassa entry inh inconclusive (no result: VACV mCherry inh)
COc1ccccc1Nc1c2c(nc3ccc(N)cc13)CCCC2	HCV inh inconclusive (no result: VACV mCherry inh, Vaccinia Venus, MARV entry inh, Lassa entry inh)
O=C(Nc1nccs1)c1c(O)c2cccc3c2n(c1=O)CCC3	HCMV antiviral -95 (no result: VACV mCherry inh, Vaccinia Venus, HCV inh, MARV entry inh, Lassa entry inh)
Cc1cccc(N2CCN(Cc3cc(=O)oc4cc(C)ccc34)CC2C)c1 (stereo not drawn)	HCMV antiviral -65.6 (no result: HCV inh)
Cc1ccc(C)c(NS(=O)(=O)c2ccc3c(c2)n(C)c(=O)n3C)c1	none (no result: HCV inh, MARV entry inh)
CC(Nc1nc(-c2ccccc2O)nc2ccccc12)c1ccccc1 (stereo not drawn)	HCV inh inconclusive
CN1C(=O)c2ccccc2Sc2ccc(NC(=O)Cc3c(F)cccc3Cl)cc21	HCMV antiviral -82, Lassa entry inh inconclusive (no result: HCV inh, MARV entry inh)
COc1ccc(OCc2cc(=O)c3ccc4c(c3o2)C=CC(C)(C)O4)cc1OC	HCV inh inconclusive (no result: MARV entry inh, Lassa entry inh)
CC1(C)Cc2c(sc(NC(=O)C(=O)N3CCCC3)c2C(=O)O)CO1	none (no result: VACV mCherry inh, Vaccinia Venus, MARV entry inh, Lassa entry inh)
CCN(CC)S(=O)(=O)c1cc(-c2nnc(Nc3ccc(OC)c(C(N)=O)c3)c3ccccc23)ccc1C	HCMV antiviral -65, VACV mCherry inh inconclusive, Vaccinia Venus inconclusive, Lassa entry inh inconclusive (no result: HCV inh, MARV entry inh)
CC(=O)N1c2ccc(C)cc2Sc2c1ccc1ccccc21	HCMV antiviral -61, MARV entry inh inconclusive, Lassa entry inh inconclusive
Cc1ccc(C)c(NC(=O)CSc2n[nH]c(-c3ccccn3)n2)c1	HCMV antiviral inconclusive, VACV mCherry inh 7.94µM, Vaccinia Venus inconclusive, HCV inh inconclusive, MARV entry inh inconclusive, Lassa entry inh inconclusive
Cc1nc(SCC(=O)c2c[nH]c3ccccc23)n[nH]1	HCMV antiviral -68.7, Lassa entry inh inconclusive
Cn1c2c(c(=O)n(C)c1=O)C(C(F)(F)F)(C(F)(F)F)N=C(c1ccc(Cl)cc1)N2	VACV mCherry inh inconclusive, Vaccinia Venus inconclusive, HCV inh 1.6µM, MARV entry inh 1µM, Lassa entry inh 2.8µM (no result: HCMV antiviral)
O=c1c2ccccc2c(-c2ccccc2)nn1Cc1ccc(Cl)cc1	none
COc1ccc(-c2nn(-c3ccc(C)c(Cl)c3)c3c2cnc2cc(OC)c(OC)cc23)cc1	none (no result: HCV inh, MARV entry inh)
CCCCOc1ccc(Cc2c(Cl)nc(SC)nc2N2CCOCC2)cc1	MARV entry inh inconclusive
Cc1cc(C)c2oc(-c3ccc(Cl)c(NC(=O)c4cccs4)c3)nc2c1	MARV entry inh inconclusive, Lassa entry inh inconclusive (no result: HCV inh)
Cc1ccc(O)c(NC(=O)CSc2n[nH]c(-c3ccccc3)n2)c1	HCMV antiviral -82.9, HCV inh 11.2µM (no result: VACV mCherry inh, Vaccinia Venus, MARV entry inh, Lassa entry inh)
COC(=O)c1cccc(NC(=S)NCc2ccc(Cl)cc2)c1	none
